According to PubChem BioAssay (NCI):
This is part of a sample that, as a whole, favours compounds with a hit. Of some 83,000 tested, about 20% had one in any assay.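 Interpretation: 100, growth as untreated; towards 0, rising growth inhibition; 0, no net growth; 0 to -100, cell death. Compounds scoring below 10 were considered active.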 Values without a mark were called inactive. Active and inactive are the calls of the source.

Legend:
Experiment in all cases: NCI-60 one-dose screen, 48 h (100 = growth as untreated, 0 = no growth, -100 = all killed)
NCI-H226 lung = conditions: 10 µM
NCI-H322M lung = conditions: 10 µM
HOP-62 NSCLC = conditions: 10 µM
NCI-H522 lung = conditions: 10 µM
A549/ATCC NSCLC = conditions: 10 µM
COLO 205 colon = conditions: 10 µM
DU-145 prostate = conditions: 10 µM
K-562 leukemia = conditions: 10 µM
SF-539 CNS = conditions: 10 µM
M14 melanoma = conditions: 10 µM
HCT-15 colon = conditions: 10 µM
HT29 colon = conditions: 10 µM
SNB-75 CNS = conditions: 10 µM
U251 CNS = conditions: 10 µM
PC-3 prostate = conditions: 10 µM
LOX IMVI melanoma = conditions: 10 µM
MOLT-4 leukemia = conditions: 10 µM
RPMI-8226 leukemia = conditions: 10 µM
SK-OV-3 ovarian = conditions: 10 µM
MDA-MB-468 breast = conditions: 10 µM unless noted

SMILES	growth (NCI-H226 lung)	growth (NCI-H322M lung)	growth (HOP-62 NSCLC)	growth (NCI-H522 lung)	growth (A549/ATCC NSCLC)	growth (COLO 205 colon)	growth (DU-145 prostate)	growth (K-562 leukemia)	growth (SF-539 CNS)	growth (M14 melanoma)	growth (HCT-15 colon)	growth (HT29 colon)	growth (SNB-75 CNS)	growth (U251 CNS)	growth (PC-3 prostate)	growth (LOX IMVI melanoma)	growth (MOLT-4 leukemia)	growth (RPMI-8226 leukemia)	growth (SK-OV-3 ovarian)	growth (MDA-MB-468 breast)
O=C(CC(=O)Nc1ccc(Oc2ncnc3scc(Nc4n[nH]c(=S)s4)c23)cc1)Nc1ccc(Br)cc1	94.4%	106%	99.8%	89.6%	101%	107%	107%	76.4%	104%	98.1%	100%	112%	95.6%	103%	99.9%	66.2%	85.3%	110%	98.4%	120%
CC1(C)CC(=O)C2=C(C1)N(Cc1ccc(C(=O)O)cc1)C1=C(C(=O)CC(C)(C)C1)C2c1ccc(Cl)cc1	108%	93.7%	101%	84.9%	99.3%	121%	113%	103%	110%	101%	98.4%	112%	94.5%	105%	109%	61.7%	92.9%	113%	101%	103%
O=C(CN1CCN(c2ncnc3c2cnn3-c2ccccc2)CC1)Nc1ccc(Br)cc1	62.5%	77.2%	84.6%	-80.3% (active)	75.2%	70.6%	67.9%	42.8%	82.3%	59.3%	45.2%	73.3%	80.9%	76.2%	49.1%	81.8%	15%	42.6%	76.7%	49.2%
